Assay results taken from PubChem BioAssay (NCATS).
Records with an inconclusive call do not appear. Activity calls are given as the source filed them. Calls come from the whole dose curve; as a rule, active = well fitted inhibition curve with a large enough effect; inconclusive = small, poorly fitted or top-dose-only effect; inactive = flat fitted curve, though single readings scatter.

Tests used:
Assay in all cases: Cytotoxic Profiling of Annotated Libraries Using Quantitative High-Throughput Screening (AID 1296008); note: nearly all actives have a fitted effect of over 60% in size
Settings in all cases: Five cell lines viability, CellTiter-Glo ATP luminescence, 48-72 h; max response: hits give low values
CRL-7250 = system: CRL-7250
How it was run: (§1)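 Compounds were pin-transferred onto cells and incubated 48 or 72 hr at 37 degree Celsius, 95% humidity. CellTiter-Glo was added, plates sat 10 min at room temperature, then ATP-coupled luminescence was imaged as the viability read-out.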

HEK293 = system: HEK293
How it was run: as §1

HaCat = system: HaCat
How it was run: as §1

KB-3-1 = system: KB-3-1
How it was run: as §1

NIH3T3 = system: NIH3T3
How it was run: as §1
% is set by controls: 0 for no effect and ±100 for the full control effect; potency is the fitted concentration of half-maximal effect.

O=C(COCC(=O)N1CCN(C(c2ccccc2)c2ccccc2)CC1)Nc1ccc(Cl)cc1C(=O)O
inactive: max response (CRL-7250) -11.2% | max response (HEK293) 4.17% | max response (HaCat) -6.79% | outcome (KB-3-1) | outcome (NIH3T3)

C[C@@H]1O[C@@H](O[C@H]2[C@H](OC(=O)[C@]34CCC(C)(C)C[C@H]3C3=CCC5[C@@]6(C)CC[C@H](O[C@@H]7O[C@H](CO[C@@H]8OC[C@H](O)[C@H](O)[C@H]8O)[C@@H](O)[C@H](O)[C@H]7O)C(C)(C)C6CC[C@@]5(C)[C@]3(C)C[C@H]4O)OC[C@@H](O)[C@@H]2O)[C@H](O)[C@H](O[C@@H]2OC[C@](O)(CO)[C@H]2O)[C@H]1O[C@@H]1OC[C@H](O)[C@H](O[C@@H]2OC[C@@H](O)[C@H](O)[C@H]2O)[C@H]1O (stereo not given in full)
inactive: outcome (CRL-7250) | max response (HEK293) -12.4% | outcome (HaCat) | max response (KB-3-1) 6% | max response (NIH3T3) -2.23%

CC1(C)CC[C@]2(C(=O)O)CC[C@]3(C)C(=CCC4[C@@]5(C)CC[C@H](O[C@H]6O[C@H](C(=O)O)[C@@H](O)[C@H](O[C@@H]7O[C@H](CO)[C@H](O)[C@H](O)[C@H]7O)[C@H]6O)C(C)(C)C5CC[C@]43C)[C@@H]2C1 (stereo not given in full)
inactive: outcome (CRL-7250) | outcome (HEK293) | max response (HaCat) 3.39% | max response (KB-3-1) 4.97% | max response (NIH3T3) -6.78%

CC(C)=C1CC2[C@](C)(CC[C@@H](OC(=O)C3(C)OC3C)[C@@]2(C)O)CC1=O (stereo not given in full)
inactive: outcome (CRL-7250) | max response (HEK293) 4.03% | outcome (HaCat) | max response (KB-3-1) 6.8% | max response (NIH3T3) -3.35%

CC(C)c1ccc2c(c1)C(=O)CC1C(C)(C(=O)O)CCCC21C (stereo not given)
inactive: max response (CRL-7250) -5.24% | max response (HEK293) -1.52% | outcome (HaCat) | max response (KB-3-1) -0.919% | max response (NIH3T3) -2.58%

COC(=O)C1=CO[C@@H](O[C@@H]2O[C@H](CO)[C@@H](O)[C@H](O)[C@H]2O)C2C1CC(O)C2C (stereo not given in full)
inactive: max response (CRL-7250) -13.7% | max response (HEK293) 0.336% | outcome (HaCat) | outcome (KB-3-1) | max response (NIH3T3) -5.32%

C=C1CC[C@@H]2[C@@](C)(CO[C@@H]3O[C@H](CO)[C@@H](O)[C@H](O)[C@H]3O)[C@H](O)CC[C@@]2(C)[C@@H]1CC/C(C)=C/CO[C@@H]1O[C@H](CO)[C@@H](O)[C@H](O)[C@H]1O
inactive: outcome (CRL-7250) | max response (HEK293) -9.45% | outcome (HaCat) | max response (KB-3-1) -3.96% | max response (NIH3T3) -12.7%

N[C@@H](CCNCc1ccc(Cl)cc1)C(=O)N1CCCCC1
inactive: outcome (CRL-7250) | max response (HEK293) 2.57% | outcome (HaCat) | max response (KB-3-1) 7.85% | max response (NIH3T3) -2.5%

CC(C)(Oc1ccc(-c2nc3cc(Cl)ccc3s2)cc1)C(=O)O
inactive: outcome (CRL-7250) | max response (HEK293) -8.75% | outcome (HaCat) | max response (KB-3-1) 5.1% | outcome (NIH3T3)

CC(=O)/C=C/C1(O)C(C)=CC(=O)CC1(C)C (stereo not given)
inactive: max response (CRL-7250) -1.97% | max response (HEK293) -3.4% | outcome (HaCat) | max response (KB-3-1) -2.68% | outcome (NIH3T3)

Oc1ccc2c(-c3c(-c4ccccn4)nn4c3CCC4)ccnc2c1
inactive: max response (CRL-7250) -1.66% | max response (HEK293) -21.7% | outcome (HaCat) | max response (KB-3-1) -4.91%
active: Potency (NIH3T3) 13 µM

COc1cc(/C=C/C(=O)O)ccc1O[C@@H]1O[C@H](CO)[C@@H](O)[C@H](O)[C@H]1O[C@@H]1OC[C@](O)(CO)[C@H]1O
inactive: outcome (CRL-7250) | max response (HEK293) -3.47% | outcome (HaCat) | max response (KB-3-1) 0.854% | outcome (NIH3T3)

C=C(C)[C@@H]1CC[C@]2(C(=O)O)CC[C@]3(C)[C@H](CCC4[C@@]5(C)CCC(=O)C(C)(C)C5C(O)C[C@]43C)C12 (stereo not given in full)
active: Potency (HEK293) 4.47 µM
inactive: max response (CRL-7250) -6.3% | outcome (HaCat) | max response (KB-3-1) -20.6% | max response (NIH3T3) -1.28%

COc1cccc(OC)c1-c1ccc(C[C@H](NC(=O)c2c(Cl)cccc2Cl)C(=O)O)cc1
inactive: max response (CRL-7250) 1.89% | max response (HEK293) -9.99% | outcome (HaCat) | outcome (KB-3-1) | outcome (NIH3T3)

CC1(C)CC[C@]2(C(=O)O)CC[C@]3(C)C(=CCC4[C@@]5(C)C[C@@H](O)[C@H](O)[C@@](C)(CO)C5CC[C@]43C)C2C1 (stereo not given in full)
inactive: outcome (CRL-7250) | max response (HEK293) 2.88% | outcome (HaCat) | max response (KB-3-1) -4.17% | max response (NIH3T3) -3.06%

COC(=O)c1[nH]c(=O)c2ccccc2c1-c1ccc[nH]1
active: Potency (HEK293) 20.6 µM
inactive: outcome (CRL-7250) | outcome (HaCat) | outcome (KB-3-1) | outcome (NIH3T3)

Cc1noc2c1-c1ccccc1C(c1ccc(Cl)cc1)=N[C@H]2CC(N)=O
inactive: max response (CRL-7250) 1.75% | max response (HEK293) -4.39% | outcome (HaCat) | outcome (KB-3-1) | max response (NIH3T3) -0.413%

C=C1CC23CC1CCC2C12OC(=O)C(C)(C(O)CC1O)C2C3C(=O)O (stereo not given)
inactive: max response (CRL-7250) -0.83% | max response (HEK293) -15.6% | outcome (HaCat) | max response (KB-3-1) 1.34% | max response (NIH3T3) -6.25%

CC1CC2(O)OC(=O)C3=C2C(CCC3)[C@@]12C[C@@H](c1ccoc1)OC2=O (stereo not given in full)
inactive: max response (CRL-7250) 0.272% | max response (HEK293) -0.207% | outcome (HaCat) | outcome (KB-3-1) | max response (NIH3T3) 0.0082%

OC[C@@]1(O)CO[C@@H](OC[C@H]2O[C@@H](OCc3ccccc3)[C@H](O)[C@@H](O)[C@@H]2O)[C@@H]1O
inactive: max response (CRL-7250) 1.98% | max response (HEK293) 2.46% | outcome (HaCat) | outcome (KB-3-1) | outcome (NIH3T3)

CCOC(=O)C1=C(N)Oc2ccc(Cl)cc2C1C(C#N)C(=O)OCC (stereo not given)
inactive: max response (CRL-7250) 2.77% | max response (HEK293) 1.25% | outcome (HaCat) | outcome (KB-3-1) | max response (NIH3T3) -2.7%

C[C@@H]1O[C@@H](O[C@H]2[C@H](OC(=O)[C@]34CCC(C)(C)C[C@H]3C3=CCC5[C@@]6(C)C[C@@H](O)[C@@H](O[C@@H]7O[C@H](CO)[C@@H](O)[C@H](O)[C@H]7O)[C@@](C)(CO)C6[C@H](O)C[C@@]5(C)[C@]3(C)CC4)OC[C@H](O)[C@@H]2O)[C@H](O)[C@H](O[C@@H]2OC[C@](O)(CO)[C@H]2O)[C@H]1O[C@@H]1OC[C@@H](O)[C@H](O[C@H]2O[C@H](C)[C@@H](O)[C@H](O)[C@@H]2O)[C@H]1O (stereo not given in full)
inactive: outcome (CRL-7250) | max response (HEK293) 4.64% | max response (HaCat) 2.54% | outcome (KB-3-1) | outcome (NIH3T3)

CC1=C2CC(O)(C(C)(C)O)C(O[C@@H]3O[C@H](CO)[C@@H](O)[C@H](O)[C@H]3O)CC(C)C2CC1=O (stereo not given in full)
inactive: max response (CRL-7250) 2.9% | max response (HEK293) -24.8% | outcome (HaCat) | max response (KB-3-1) 7.73% | outcome (NIH3T3)

COc1ccc2[nH]c(S(=O)Cc3ncc(C)c(OC)c3C)nc2c1 (stereo not given)
inactive: max response (CRL-7250) -15.2% | max response (HEK293) 3.04% | outcome (HaCat) | max response (KB-3-1) 6.01% | outcome (NIH3T3)

C/C=C/C=C/C=C/C(=O)O[C@@H]1[C@@H](OC)C2=C(C(=O)N(C(CCC(=O)O)C(=O)O)C2)[C@@]2(C)CCCC(C)(C)[C@H]12 (stereo not given in full)
inactive: max response (CRL-7250) -4.83% | outcome (HEK293) | max response (HaCat) -8.01% | max response (KB-3-1) 0.124% | max response (NIH3T3) -12.6%

NC(=O)[C@@H]1CC[C@H](c2ccc(OCc3ccccc3F)cc2)N1
inactive: max response (CRL-7250) -6.02% | max response (HEK293) 2.17% | outcome (HaCat) | max response (KB-3-1) -8.37% | outcome (NIH3T3)

C/C(=C\C(=O)C[C@@]12C(=O)O[C@]3(C)CC[C@H]1C[C@H]23)C(N)=O
inactive: max response (CRL-7250) -61.5% | max response (HEK293) -18.5% | outcome (HaCat) | outcome (KB-3-1) | outcome (NIH3T3)

CC(C)=CCC/C(C)=C/CO[C@@H]1O[C@H](CO[C@@H]2O[C@@H](CO)[C@H](O)[C@H]2O)[C@@H](O)[C@H](O)[C@H]1O
inactive: max response (CRL-7250) -10.8% | max response (HEK293) -7.37% | outcome (HaCat) | outcome (KB-3-1) | outcome (NIH3T3)

CC1(C)CC=C(C#Cc2ccccc2)c2cc(/C=C/c3ccc(C(=O)O)cc3)ccc21
inactive: max response (CRL-7250) -4.79% | max response (HEK293) 1.6% | outcome (HaCat) | max response (KB-3-1) 3.78% | max response (NIH3T3) -4.98%

OC[C@H]1O[C@@H](Oc2cc(O)cc(-c3cc4ccc(O[C@@H]5O[C@H](CO)[C@@H](O)[C@H](O)[C@H]5O)cc4o3)c2)[C@H](O)[C@@H](O)[C@@H]1O
inactive: max response (CRL-7250) -9.86% | max response (HEK293) -2.42% | outcome (HaCat) | max response (KB-3-1) 0.0792% | max response (NIH3T3) -3.34%

CC1(C)OC(=O)CC(O)C2(C)C1CC(=O)C1(C)C2C(O)CC2(C)C(c3ccoc3)OC(=O)C3OC321 (stereo not given)
inactive: max response (CRL-7250) -14.5% | outcome (HEK293) | max response (HaCat) -9.13% | outcome (KB-3-1) | max response (NIH3T3) -11.7%

COC(=O)C1=COC(OC2OC(CO)C(O)C(O)C2O)C2C(C)C(OC(C)=O)C(OC(=O)c3ccccc3)C12 (stereo not given)
inactive: max response (CRL-7250) -19.7% | max response (HEK293) -48.1% | outcome (HaCat) | outcome (KB-3-1) | max response (NIH3T3) -45.7%

C=C1CC[C@@]2(OC1)O[C@H]1CC3C4CC=C5C[C@@H](O[C@@H]6O[C@@H](C)[C@H](O)[C@@H](O)[C@H]6O)C[C@@H](O[C@@H]6O[C@H](C)[C@H](O)[C@H](O)[C@H]6O[C@@H]6O[C@@H](C)[C@H](O)[C@@H](O)[C@H]6O)[C@]5(C)C4CC[C@]3(C)[C@H]1[C@@H]2C (stereo not given in full)
inactive: outcome (CRL-7250) | max response (HEK293) 1.18% | max response (HaCat) -14.8% | max response (KB-3-1) 5.01% | outcome (NIH3T3)

COC(=O)[C@@H](NC(=O)[C@H](CC(C)C)NC(=O)N(Cc1ccccc1)C[C@@H](O)[C@H](Cc1ccccc1)NC(=O)OC(C)(C)C)C(C)C
inactive: outcome (CRL-7250) | max response (HEK293) 0.117% | outcome (HaCat) | max response (KB-3-1) -5.6% | max response (NIH3T3) -6.39%

COC(=O)C1=COC(OC2OC(CO)C(O)C(O)C2O)C2C(COC(=O)/C=C/c3ccc(O)c(O)c3)C(O)C(O)C12 (stereo not given)
inactive: outcome (CRL-7250) | max response (HEK293) 0.488% | outcome (HaCat) | outcome (KB-3-1) | max response (NIH3T3) 2.28%

CC1OC(O[C@@H]2[C@H](O)[C@@H](OC3OC(CO)C(O)C(O)C3O)[C@H](OC(=O)[C@]34CCC(C)(C)C[C@H]3C3=CCC5[C@@]6(C)CC[C@H](O[C@@H]7O[C@H](C(=O)O)[C@@H](O)[C@H](O[C@@H]8OC[C@@H](O)[C@H](O)[C@H]8O)[C@H]7O[C@@H]7O[C@H](CO)[C@H](O)[C@H](O)[C@H]7O)[C@@](C)(C=O)C6CC[C@@]5(C)[C@]3(C)C[C@H]4O)O[C@@H]2C)C(O)C(O)C1OC1OCC(O)C(O)C1O (stereo not given in full)
inactive: max response (CRL-7250) -3.77% | max response (HEK293) -1.1% | outcome (HaCat) | outcome (KB-3-1) | outcome (NIH3T3)
